SW480 rerep: A quantitative high throughput screen for small molecules that induce DNA re-replication in SW480 colon adenocarcinoma cells; SW480 DNA re-replication, Hoechst DNA content imaging, 48 h; Potency, µM (series often up to 46.1 µM), for inactives: at the top dose re-replication activation, actives largely listed as activators; hit rate 1.8% among 340,000; note: % of control where 0% means no effect; nearly all actives have a fitted effect of over 55% in size
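Readout is total intensity of Hoechst-stained nuclei, excited at 405 nm and collected at 500-530 nm. Compound treatment lasted 48 hr at 37 C in 5% CO2 before staining.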
MCF10A rereplic: A quantitative high throughput screen for small molecules that induce DNA re-replication in MCF 10a normal breast cells; MCF 10A DNA re-replication, Hoechst nuclear intensity, 48 h; hit rate 2.9% among 350,000; Potency, µM (doses to about 46.1 µM), for the others: at the highest dose activity, positive = re-replication, usual class: activators; note: % of control where 0% means no effect; nearly all actives have a fitted effect of over 50% in size
KB-3-1 tox: qHTS assay for MDR1-selective chemotherapeutics: Primary screen using the parental adenocarcinoma cell KB-3-1 | KB-3-1 viability, CellTiter-Glo ATP luminescence, 72 h | Potency, µM (titrated, usually from 46.1 µM), most hits filed as cytotoxic | hit rate 1.4% among 400,000; note: % is set by controls: 0 for no effect and ±100 for the full control effect; nearly all actives have a fitted effect of over 60% in size
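Screening of KB-3-1 cells (DMEM, 10% FBS, phenol-red free) ran from lowest to highest compound concentration; after 72 h at 37 °C viability was read luminescently and curves fitted.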
KB-V1 MDR tox: qHTS assay for MDR1-selective chemotherapeutics: Primary screen using the drug-selected MDR subline cells KB-V1; hit rate 3.4% among 400,000; AID 1347076, 2019; KB-V1 MDR cells viability, CellTiter-Glo, 72 h; Potency, µM (series often up to 46.1 µM), actives largely listed as cytotoxic; note: % is set by controls: 0 for no effect and ±100 for the full control effect; nearly all actives have a fitted effect of over 60% in size
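Drug-selected KB-V1 cells, grown in DMEM lacking phenol red with 10% FBS, receive compound titrations; after three days at 37 degrees C, surviving cell ATP is quantified by CellTiter-Glo luminescence and responses normalized and curve-fitted.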
HT1080NT lethal: qHTS for induction of synthetic lethality in tumor cells producing 2HG: qHTS for the HT-1080-NT fibrosarcoma cell line; HT-1080-NT fibrosarcoma viability, CellTiter-Glo ATP luminescence, 48 h; Potency, µM (titrated, usually from 46.1 µM), inactives show top-dose activity, negative = less viability, actives largely listed as cytotoxic; hit rate 1.6% among 360,000;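 note: NT is the 2HG producing partner of a matched IDH1 knockdown line; 0% = DMSO-treated cells and -100% = media-only wells without cells; nearly all actives have a fitted effect of over 55% in size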
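Luminescent CellTiter-Glo readout after 48 hours of compound exposure at 37 degrees C defined viability of HT-1080-NT cells. Activity was normalized to DMSO wells and cell-free media wells; concentration-response curves were fitted and assigned curve classes.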
HT1080 IDH1KD tx: qHTS for induction of synthetic lethality in tumor cells producing 2HG: qHTS for the HT-1080-IDH1KD cell line | HT-1080 IDH1 knockdown viability, ATP luminescence, 48 h | Potency, µM (highest dose often 46.1 µM), inactives show at the top dose activity, negative = toxicity, actives largely listed as cytotoxic | hit rate 2% among 360,000 | AID 686971, 2013;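 note: 0% = DMSO wells and -100% = cell-free medium wells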
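Luminescent ATP read-out (CellTiter-Glo, 10 min at room temperature) after 48 h compound exposure at 37 °C gave viability of IDH1-knockdown HT-1080 cells. Activity was normalised to DMSO and cell-free wells, then fitted as concentration-response curves.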
Starred values were filed as active, the others as inactive; i = inactive; ? = inconclusive; / = not tested or not shown; [ ] = remark or other dose. Rows were chosen to be rich in hits. Some 8% of all compounds tested hit in one or more screens of this group. Calls come from the whole dose curve; as a rule, active = well fitted curve in the direction sought with a large enough effect; inconclusive = small, poorly fitted or top-dose-only effect, or another doubt; inactive = no such curve, though single readings can be large; an effect the other way counts as inactive or inconclusive. Potency is the fitted concentration of half-maximal effect.

SMILES	SW480 rerep	MCF10A rereplic	KB-3-1 tox	KB-V1 MDR tox	HT1080NT lethal	HT1080 IDH1KD tx
COc1ccc(C)cc1N(C)C(=O)c1c2c(nc3ccccc13)C(=O)N(C1CCCCC1)C2	/	/	i	i	/	/
CC(=O)NCCNC(=O)C1(C)Cc2c(-c3ccccc3)ccnc2O1 (centres undefined)	/	/	i	i	?	1.2%
COc1ccc(NC(=O)c2ccc(COCC(F)(F)F)cc2)cc1OC	-4.0%	6.8%	i	20.6µM*	8.1%	-2.1%
Nc1nc(Nc2cccc(F)c2)nc(NCc2ccco2)c1[N+](=O)[O-]	?	?	?	?	9.2µM*	25.9µM*
Nc1cccc2c1C(=O)N(CCOc1ccc(F)cc1)C2=O	18.4µM*	16.4µM*	?	i	4.0%	-19.7%
CCC(c1ccc(O)c(O)c1)C(CC)c1ccc(O)c(O)c1 (centres undefined)	10.3µM*	-12.8%	i	i	23.1µM*	20.6µM*
CCOC(=O)c1cccc(NC(=O)NCCc2c(C)nn(C)c2C)c1	/	/	i	i	/	/
CC1(C)c2[nH]c3ccccc3c2C[C@@H]2C(=O)N(Cc3ccc(F)cc3)C(=O)N21	1.6%	18.4µM*	?	?	/	/
CCCS(=O)(=O)NCc1cn2cccc(C)c2n1	10.3µM*	2.59µM*	i	i	10.0%	?
CCCN(CC(=O)Nc1ccc(F)c(F)c1F)CC(=O)Nc1c(Cl)cccc1Cl	?	?	i	18.4µM*	3.5%	2.6%
CCN1CCC(N(Cc2cccc(OC)c2)C(=O)Nc2cccc(C(F)(F)F)c2)CC1	/	/	i	i	/	/
Cc1ccc(CN2[C@H](C)[C@H](c3ccccc3)OCCS2(=O)=O)cc1	/	/	23.1µM*	16.4µM*	/	/
COc1ccc(C2c3c(n(C)c4ccccc34)C(=O)N2CC(=O)Nc2cccc(Cl)c2)cc1 (centres undefined)	/	/	i	i	/	/
Fc1cccc(Cl)c1C1SCc2nc3ccccc3n21 (centres undefined)	/	/	23.1µM*	23.1µM*	?	?
Cc1nn(C)c2c1c(-c1ccccc1)cc(=O)n2Cc1ccc(F)cc1	/	/	i	i	/	/
COc1ccc(-c2noc(C3CCCN(S(=O)(=O)c4ccc(C)c(Cl)c4)C3)n2)cc1OC (centres undefined)	2.4%	?	i	3.66µM*	9.1%	25.5%
CCCCCC1CCC(C(=O)NNC(=S)NCC)CC1 (centres undefined)	-3.8%	?	?	14.6µM*	6.31µM*	3.16µM*
CCCCN1C(=O)C(O)(CC(=O)c2ccco2)c2cc(Br)ccc21 (centres undefined)	14.6µM*	?	14.6µM*	i	?	?
CSC(=NC(C)c1ccccc1)NS(=O)(=O)c1cccs1 (centres undefined)	-44.7%	5.4%	?	23.1µM*	-3.5%	-6.4%
c1ccc(CSc2nnc(SCc3ccccn3)s2)nc1	4.1%	13.2%	i	16.4µM*	18.8%	8.8%
O=C1/C(=C/c2ccc(F)cc2)SC(=S)N1Nc1ncc(C(F)(F)F)cc1Cl	?	3.66µM*	i	i	-8.1%	-8.5%
O=C(CCc1nc2cccnc2n1Cc1ccccc1)NCc1cccc(Cl)c1	/	/	i	i	/	/
CNC(=O)NC(=O)CSc1cccc(C(F)(F)F)c1	11.0%	20.6µM*	i	i	10.1%	-20.0%
CC(CSc1nnnn1-c1ccccc1)Cn1c(N2CCCC2)nc2c1c(=O)[nH]c(=O)n2C (centres undefined)	-48.8%	-62.4%	i	2.31µM*	8.6%	-0.2%
COc1ccc(C(=O)CC2(O)C(=O)N(Cc3ccccc3Cl)c3ccccc32)cc1 (centres undefined)	/	/	?	18.4µM*	/	/
SMILES	SW480 rerep	MCF10A rereplic	KB-3-1 tox	KB-V1 MDR tox	HT1080NT lethal	HT1080 IDH1KD tx
COc1cc2c(cc1OC)C(COc1ccccc1OC)N(C(=O)C(C)C)CC2 (centres undefined)	2.4%	-4.1%	i	?	9.2%	9.7%
O=c1c2cc3c(cc2n(Cc2ccc(Cl)cc2)c(=O)n1Cc1nc(-c2ccccc2)no1)OCO3	/	/	i	i	/	/
Cc1ccccc1/C=C/c1nc2ccccc2c(=O)n1CCc1ccccc1	-40.9%	-2.1%	i	2.59µM*	-6.7%	1.2%
CCOC(=O)c1c(C)[nH]c(C(=O)CSc2nc(C)cc(C)n2)c1C	0.8%	6.2%	i	?	5.1%	-2.7%
O=C1CN(CCN2CC(=O)N(Cc3ccccc3)C(=O)C2)CC(=O)N1Cc1ccccc1	/	/	i	i	-5.0%	0.0%
CCOc1nc2c(c(=O)n(C)c(=O)n2C)n1Cc1ccccc1Cl	-4.0%	-5.1%	?	4.11µM*	2.5%	-3.8%
CCCN1C(=O)C2(c3ccccc31)c1c(oc3cc(C)c(C)cc3c1=O)C(=O)N2CCCOC (centres undefined)	/	/	i	i	/	/
Cc1ccc(-c2nc3ccccc3s2)cc1S(=O)(=O)N1CCCC1	4.4%	?	i	i	-41.3%	10µM*
CCN(CC)CCNC(=O)C12CC3CC(CC(C3)C1)C2	-9.4%	2.2%	i	i	2.5%	5.9%
CNC(=O)c1c(NC(=O)c2cc(=O)c3ccccc3o2)sc2c1CCC2	/	/	i	i	/	/
c1coc(-c2nnc(-c3ccco3)nn2)c1	3.98µM*	-15.6%	i	i	-5.1%	0.0%
O=C(Nc1ccc([N+](=O)[O-])cc1)Nc1ccc(Cl)cc1F	?	?	?	18.4µM*	-2.8%	-11.8%
COc1ccc(N2CCN(C(=O)CN3CCSc4ccccc43)CC2)cc1	/	/	i	?	/	/
CCOc1ccccc1NC(=O)C(Sc1nnc2ccccn12)c1ccccc1 (centres undefined)	-4.0%	2.7%	i	?	1.0%	1.5%
CNC(=O)C(=O)Nc1ccc2c(c1)N(S(=O)(=O)c1cccs1)CCC2	-1.9%	1.1%	i	i	-1.4%	6.8%
COc1ccc(-c2cc3ccc(O)c(CN4CCCCC4C)c3oc2=O)cc1OC (centres undefined)	/	/	i	?	/	/
COc1cc(/C=N/NC(=O)c2cc(-c3ccccc3OC(C)C)nc3ccccc23)ccc1O	?	10.3µM*	18.4µM*	11.6µM*	-20.2%	?
Cc1cccc(CN2CCC(C(=O)Nc3cccc(-c4cccc(F)c4)c3)CC2)n1	?	?	i	i	?	?
Cc1ccc(CNC(=O)CCCCn2c(=O)c3ccccc3n(Cc3c(C)cc(C)cc3C)c2=O)cc1	/	/	i	i	/	/
